About 79,000 compounds went through this panel and 15% of them were active in at least one assay; those are over-represented in the sample as a whole. Calls of active or inactive are those of the source. Rule as the data show it: active = growth inhibition above about 70%; inactive = the rest. Where a SMILES comes first, the peptide text is derived from it. [ ]: non-standard residue; d: D form. The star is where a group is joined. ONb = O=[N+]([O-])c1ccc(CO*)cc1; AllylGly = C=CC[CH](N)C(=O)O; Boc = CC(C)(C)OC(=O)*

This test in a line: NCI Yeast Anticancer Drug Screen. Data for the cln2 rad14 strain (AID 165).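 Also: 0% = growth equal to vehicle treated cultures.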 As to conditions: S. cerevisiae cln2 rad14 strain, at 50.0 µM, stronger effect = higher value. In short, it runs like this:
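Readout is yeast growth inhibition versus vehicle-treated controls, using a strain with cln2 and rad14 alterations exposed to compound.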
For the compound `Cc1cccc2c(N=[N+]=[N-])cc(C(F)(F)F)nc12`, the growth inhibition was -43% (inactive).
On to `COC(C)C(NC(=O)C1CCCN1C)C1OC(SCCOC(=O)c2ccccc2O)C(O)C(O)C1O` (stereo not given), for which the growth inhibition was 13.4% (inactive).
Consider `CC1(C)N(/N=C/c2ccccc2)C(c2ccccc2)C(c2ccccc2)N1/N=C/c1ccccc1` (stereo not given), for which the growth inhibition was -11.3% (inactive).
Turning to `CC(C)CSC(SCC(C)C)C(O)C(O)C(O)CO` (stereo not given), the growth inhibition is -35.2% (inactive).
For `N#CC1=C(N)CCC(C#N)(c2ccccc2)C1` (stereo not given) the value was 14.8% (inactive); for `O=C1C(=C(c2ccccc2)N2CCCCC2)C(=O)c2ccccc21`, -7.75% (inactive).
For `CCCCCCCCCCCCCCCCCCOc1c(Cl)c(Cl)c(Cl)c(Cl)c1Cl` the value was -25.9% (inactive); for `O=C1c2c(O)cccc2C(C(=O)CCCC(=O)C2c3cccc(O)c3C(=O)c3c(O)cccc32)c2cccc(O)c21`, 19.9% (inactive); for `NNC(=O)C(=O)N/N=C(/CC1(O)C(=O)Nc2ccccc21)c1ccc(Cl)cc1Cl` (stereo not given), -53.4% (inactive).
For `O=C(O)c1cccc([N+](=O)[O-])c1Nc1cccc(C(F)(F)F)c1` the value was 29.3% (inactive).
With `C[N+](C)(C)c1cc(Br)c(O)c(Br)c1`, the growth inhibition is -2.75% (inactive).
Take `COC(=O)c1cc(C(=O)OC)c(C(=O)OC)cc1C(=O)OC`: the growth inhibition was -37.8% (inactive).
For the compound `CCc1ccccc1NC(=O)C1=C(C)NC(C)=C(C(=O)Nc2ccccc2CC)C1c1cccc([N+](=O)[O-])c1`, the growth inhibition is 17.9% (inactive).
As to `CCCCOC(=O)NC(=O)c1cn(CCCOC(=O)CCCCCCCCC(=O)OCCCn2cc(C(=O)NC(=O)OCCCC)c(=O)n(C)c2=O)c(=O)n(C)c1=O`, the growth inhibition was 12.2% (inactive).
As to `CCC(Nc1nncs1)Nc1nncs1`, the growth inhibition is -20.9% (inactive).
In the case of `C=C(Cl)C(=O)O`, the growth inhibition is -0.55% (inactive).
As to `CC1CCCC(C)C1CO` (stereo not given), the growth inhibition was 22.7% (inactive).
For `CC(=O)OCc1cc(=O)n2c([nH]c3ccccc32)c1C#N` the value was -15.5% (inactive); for `Cc1ccnc(NCc2ccccn2)c1`, -0.15% (inactive).
With `Cc1ccc(S(=O)(=O)N=Nc2c(O)[nH]c3c(Cl)cc(Cl)cc23)cc1`, the growth inhibition is -1.2% (inactive).
The same measure for `COc1ccc(/C=C/C2=CC(=O)CC(c3ccc(OC)c(OC)c3)C2)cc1OC` (stereo not given): -35.6% (inactive); for `O=Cc1ccc(-c2cccc([N+](=O)[O-])c2)s1`: 19.9% (inactive); for `COCC(N=CN1CCCc2ccccc2[C@@H]1CCCCl)C(C)(C)C` (stereo not given in full): 19.7% (inactive).
For `Cc1ccc2[nH]c(=O)cc(C)c2c1` the value was 20.2% (inactive); for `COc1ccc(-c2nnc(CCCCCCCCc3nnc(-c4ccc(OC)cc4)n3N)n2N)cc1`, 0.8% (inactive); for `CCCCC1CCC2CCCCC2C1` (stereo not given), -18.1% (inactive).
Turning to `COc1cc(/C=C2\CCC(CN(C)C)C2=O)ccc1OC(=O)c1ccccc1` (stereo not given), the growth inhibition was 89.1% (active).
For the compound `CCOC(=O)/C(C#N)=C/Nc1[nH]c(=O)c(C#N)c(-c2ccc(Cl)cc2)c1SC`, the growth inhibition is -9.2% (inactive).
Take `CC(=O)C1=CN(Cc2ccccc2)C(O)CC1C(N)=O` (stereo not given): the growth inhibition was 10.8% (inactive).
For `CCN(CC)CCNc1ccc(C)c2sc3ccc(N)cc3c(=O)c12` the value was 28.3% (inactive).
With `CN(C)c1nc(=O)c2c(ccc3ccccc32)o1`, the growth inhibition was 14.7% (inactive).
For the compound `CCCCCC(Nc1nncs1)Nc1nncs1`, the growth inhibition was 6.1% (inactive).
For `Cc1cc(=O)n(-c2ccc(-c3ccc(-n4c(C)c(C(=O)O)c(C)cc4=O)cc3)cc2)c(C)c1C(=O)O` the value was 24.1% (inactive); for `CC[N+](CC)(CC)CCCC[P+](CC)(CC)CC`, 9.9% (inactive); for `COc1ccc(-n2c(N)c(C#N)c(C#N)c2-c2cccc([N+](=O)[O-])c2)cc1`, -3.1% (inactive).
As for `Nc1ccc2cn[nH]c2c1`, the growth inhibition was -10.4% (inactive).
On to `C=CCC(NC(=O)OC(C)(C)C)C(=O)NC(CCC(=O)OCc1ccc([N+](=O)[O-])cc1)C(N)=O` (stereo not given) (Boc-[AllylGly]-Glu(ONb)-NH2; configuration not given here), for which the growth inhibition is 9.25% (inactive).
For `CC1(n2[nH]c(=O)n(-c3ccccc3)c2=O)Cn2c(=O)n(-c3ccccc3)c(=O)n2-c2ccccc21` (stereo not given) the value was 18.7% (inactive).
On to `COC1OC(=O)c2ccccc21` (stereo not given), for which the growth inhibition was -0.7% (inactive).
In the case of `CCN(CC)CCN(Cc1ccccc1)C(=S)NC(=O)c1ccccc1`, the growth inhibition was -5.8% (inactive).
